YB-1 expr inh: YB-1 expression inhibition; U2OS, qRT-PCR YB-1 vs CDIP delta delta Cp, 16 h; stronger effect = higher value; zero = DMSO, each unit about twofold; delta delta Cp (YB-1 minus CDIP) (concentration not given with the values); 30,000 tested, 0.37% active; AID 434959;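 active means delta delta Cp rounded down to an integer at or above 3, about 3 SD of DMSO wells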;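 further: higher means less YB-1 transcript or more CDIP transcript relative to DMSO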
Shh pathway inh: blocks Sonic Hedgehog signaling. 22,000 tested, 2.1% active. inhibition, % (concentration not given with the values). Shh-LIGHT2 Gli-luciferase reporter, 30 h;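 active means mean inhibition across valid replicates above about 65%, limit read from the data; inconclusive means mean under the limit, yet half or more replicates past it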;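 further: pathway switched on by Shh-conditioned medium diluted 1 in 25 in low serum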
NOMO-1 viab: STK33 inhibitor candidate reducing NOMO-1 cell viability. NOMO-1 AML viability, CellTiter-Glo luminescence, 72 h. 37,000 tested, 7.5% active. inhibition, % (no concentration beside the values); in the data active means inhibition above about 80%; inconclusive means no clear call, values can overlap the other calls
PD-1 reverse act: reversal of PD-1 mediated T-cell inhibition. primary human CD4 T cells, PD-L1 beads, CellTiter-Glo 96 h. 29,000 tested, under 10 active. activation, % (test concentration not listed); call rule not given here
MITF inh: MITF inhibition; inhibition, % (test concentration not listed); AID 2240; 37,000 tested, 0.28% active; TRPM1 promoter luciferase, luminescence, 24 h; in the data active means inhibition above about 85%; inconclusive means no clear call, values can overlap the other calls; inactive means below about 68%;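 further: human melanocyte line stably carrying TRPM1 promoter luciferase reporter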
Hits are given with their value; i = inactive; ? = inconclusive; nt = no result shown. The list is not random: actives were taken first. Their share in the collection is about 7.4%.

SMILES	YB-1 expr inh	Shh pathway inh	NOMO-1 viab	PD-1 reverse act	MITF inh
Cc1noc(C)c1S(=O)(=O)Nc1ccc2c(c1)C(=O)N([C@H](C)CO)C[C@H](C)[C@H](CN(C)C(=O)Nc1ccc(C(F)(F)F)cc1)OCCCC[C@@H](C)O2	i	100	?	i	i
O=C(CSc1nc2ccccc2o1)Nc1ccc(I)cc1	nt	nt	i	nt	i
Cc1ccc(Nc2nnc(-c3ccc(C)c(S(=O)(=O)NCC4CCCO4)c3)c3ccccc23)cc1 (centres undefined)	i	91.0	119.2	i	i
O=[N+]([O-])c1nn(-c2ccccc2)n(O)c1=NC1CCN(Cc2ccccc2)CC1	nt	nt	114	nt	i
C[C@H]1CN([C@@H](C)CO)C(=O)c2cc(NC(=O)Cc3ccccc3)ccc2O[C@H]1CN(C)Cc1ccc(C(=O)Nc2ccccc2N)cc1	i	nt	108.2	i	i
CC(C)(C)[C@]1(O)CCN2C[C@H]3c4ccccc4CCc4cccc(c43)[C@@H]2C1	i	77.9	i	nt	i
COc1ccc(OC)c(NC(=O)C(C)NS(=O)(=O)c2ccc(C)cc2)c1 (centres undefined)	nt	nt	i	i	i
C[C@@H]1CN([C@@H](C)CO)C(=O)c2cc(NC(=O)Nc3ccc(C(F)(F)F)cc3)ccc2O[C@H]1CN(C)CC1CCCCC1	i	i	118	i	i
C[C@@H]1CN([C@@H](C)CO)C(=O)c2cccc(NC(=O)Nc3ccc(F)cc3)c2O[C@H]1CN(C)Cc1ccccc1	i	i	101.6	i	i
COC(=O)c1c(-c2ccccc2)csc1NC(=O)c1cc(-c2cccnc2)nc2ccccc12	nt	nt	104	nt	i
Cc1ccsc1/C=N\NC(=O)CCCCC(=O)NO	i	nt	nt	nt	nt
C[C@H]1CN([C@@H](C)CO)C(=O)Cc2cc(NC(=O)Nc3ccc(C(F)(F)F)cc3)ccc2O[C@@H]1CN(C)C(=O)Nc1ccc(C(F)(F)F)cc1	i	i	i	i	i
COC(=O)c1cccc(C(=O)Nc2ccc(F)cc2)n1	i	nt	?	i	i
C[C@@H]1CN([C@H](C)CO)C(=O)Cc2cc(NC(=O)Nc3cccc4ccccc34)ccc2O[C@@H]1CN(C)Cc1ccc(Cl)c(Cl)c1	i	i	115	i	i
Cc1coc(C)c1C(=O)CC1(O)C(=O)N(CCc2ccccc2)c2ccccc21 (centres undefined)	nt	nt	i	i	i
C[C@H]1CN([C@@H](C)CO)C(=O)c2cccc(NC(=O)C3CCOCC3)c2O[C@H]1CN(C)S(=O)(=O)c1ccc(Cl)cc1	i	84	i	i	i
COc1ccc(S(=O)(=O)Nc2ccc3c(c2)C(=O)N([C@H](C)CO)C[C@H](C)[C@@H](CN(C)S(C)(=O)=O)O3)cc1	16	i	i	i	i
C[C@H]1CN([C@@H](C)CO)C(=O)c2cc(NC(=O)Nc3cccc4ccccc34)ccc2O[C@H]1CN(C)Cc1ccncc1	i	nt	108	i	i
C[C@H]1CN([C@@H](C)CO)C(=O)Cc2cc(NS(=O)(=O)c3ccc(Cl)cc3)ccc2O[C@@H]1CN(C)Cc1ccc(-c2ccccc2)cc1	i	i	124	i	i
CC(=O)N/C(=C\c1ccc2ccccc2c1)C(=O)O	i	i	i	i	i
COc1ccc(CN(C)C[C@H]2Oc3ccc(NC(=O)c4ccncc4)cc3C(=O)N([C@@H](C)CO)C[C@@H]2C)cc1	i	i	i	i	i
C[C@@H]1CN([C@H](C)CO)C(=O)Cc2cc(NC(=O)Nc3ccc(C(F)(F)F)cc3)ccc2O[C@@H]1CN(C)Cc1ccncc1	i	i	?	i	i
C[C@H](CO)N1C[C@H](C)[C@H](CN(C)Cc2ccc(C(=O)Nc3ccccc3N)cc2)Oc2ccc(NC(=O)Nc3ccc4c(c3)OCO4)cc2C1=O	i	nt	nt	nt	nt
CC(=O)NCCOc1ccc(C2CCCCC2)cc1	i	i	i	i	i
C[C@@H]1CN([C@H](C)CO)C(=O)Cc2cc(NC(=O)Cc3cn(C)c4ccccc34)ccc2O[C@@H]1CN(C)C(=O)Nc1ccc(C(F)(F)F)cc1	i	nt	i	i	i
C[C@H](CO)N1C[C@H](C)[C@H](CN(C)Cc2ccc(Oc3ccccc3)cc2)Oc2ccc(NS(=O)(=O)c3ccc(F)cc3)cc2CC1=O	i	i	126.2	i	i

Compound activity deposited in PubChem BioAssay by Broad Institute.
